The AC50 is the midpoint of the concentration-response curve, whichever way the signal moves.

Experimental findings from PubChem BioAssay (EPA / NIEHS) are described below.

The source made the active and inactive calls. How the source made its calls: active means hit-call score of the fitted dose curve at least 0.9, where 1 is the maximum; inactive means score below 0.9. *1 amine or outer side, *2 acyl side, *3 side chain or, on linkers, in order; H or OH if unused. Where a SMILES comes first, the peptide text is derived from it. Bridges are numbered along the chain shown (N, C = ends). Roman numbers before positions name the chains, in order. [ ]: non-standard residue; d: D form. Actinocin(9to1) = Cc1c2oc3c(C)ccc(C(=O)[*:1])c3nc-2c(C(=O)[*:2])c(N)c1=O; NMeV = CN[C@H](C(=O)O)C(C)C; Sar = CNCC(=O)O

For the test, the system named is SRY-box transcription factor 2 (SOX2) Protein Expression, Deisenroth Lab, SOX2 (gene 6657). Put plainly: CCTE_Deisenroth_DEVTOX-GLR_legacy_Sox2: (Legacy) CCTE's DevTox GLR-Endo Assay Evaluation of SRY-box transcription factor 2 (SOX2) Protein Expression, Deisenroth Lab (AID 2284346). Here is the method:
CCTE_Deisenroth_DEVTOX-GLR_legacy assay is a cell-based, multiplex-readout assay that uses RUES2-GLR, a human pluripotent cell line, with measurements taken at 48 hours after chemical dosing in a 384-well microplateCCTE_Deisenroth_DEVTOX-GLR_legacy_Sox2 is one of 4 assay components calculated from the CCTE_Deisenroth_DEVTOX-GLR_legacy assay that measures an increase in the percentage of cells in an ectodermal or pluripotent state. It is designed to make measurements of inducible reporter a form of fluorescent protein induction as detected with optical fluorescence microscopy. Percentage Sox2+ cells are determined by calculating the number of Sox2+ cells divided by cell count. A cell is Sox2+ if the cell Sox2 mean intensity is 5x BMAD above the directed endoderm control median cell Sox2 mean. The assay endpoint was analyzed with bidirectional fitting with the 0.2% DMSO control median percent Sox2 in the CCTE_Deisenroth_DEVTOX-GLR_Endo assay subtracted.Data from the assay component CCTE_Deisenroth_DEVTOX-GLR_legacy_Sox2 was analyzed into 1 assay endpoint. This assay endpoint, CCTE_Deisenroth_DEVTOX-GLR_legacy_Sox2, was analyzed in the positive analysis fitting direction relative to DMSO as the negative control and baseline activity. Using a type of inducible reporter, gain-of-signal activity can be used to understand changes in gene expression. Furthermore, this assay endpoint can be referred to as a secondary readout, because this assay has produced multiple assay endpoints where this one serves as a measure of pluripotency or ectoderm differentiation. To generalize the intended target to other relatable targets, this assay endpoint is annotated to the transcription factor intended target family, where the subfamily is SRY-related HMG-box.
All assay protocols are aligned to the DevTox GLR-Endo assay workflow. Cells are seeded into 384-well microplates for 24 hours prior to initiating differentiation in defined media for a total duration of 48 hours. A total of two chemical exposures are administered in 24-hour intervals during the 48-hour differentiation period. At the assay termination point, cells are fixed and stained with a fluorescent dye demarcating the nucleus. High-content imaging is used to acquire brightfield and fluorescent channel images across 5 fields per well. Cell identification and mean biomarker fluorescence intensities are calculated with image analysis software to determine the total cell counts for viability assessment and the biomarker expression frequency for each lineage-dependent assay. A typical experimental design tests a 10-point concentration series (1 nM - 200 uM) for 28 compounds in single technical replicate. Assay plate controls include non-differentiated pluripotent cells (baseline control), lineage-specific differentiated cells (differentiation control), and DMSO solvent exposed differentiated cells (solvent control). Experiments typically comprise a minimum of four experimental replicates (n=4).
Regarding `COc1cc2c(Nc3ccc(Br)cc3F)ncnc2cc1OCC1CCN(C)CC1`, the AC50 is 7.85 µM (active).

On to `CNC(=O)c1cc(Oc2ccc(NC(=O)Nc3ccc(Cl)c(C(F)(F)F)c3)cc2)ccn1`, for which the AC50 is 1.5 µM (active).

As to `O=C(c1ccc(F)cc1)C1CCN(CCn2c(=O)[nH]c3ccccc3c2=O)CC1`, the AC50 was 9.92 µM (active).

As for `CCN(CC)CCNC(=O)c1c(C)[nH]c(/C=C2\C(=O)Nc3ccc(F)cc32)c1C`, the AC50 was 0.621 µM (active).

For the compound `CCCCCN=C(N)N/N=C/c1c[nH]c2ccc(OC)cc12`, the compound was classed as inactive.

With `Cc1nc2sccn2c(=O)c1CCN1CCC(=C(c2ccc(F)cc2)c2ccc(F)cc2)CC1`, the AC50 was 8.41 µM (active).

Turning to `O=C1Cc2cc(CCN3CCN(c4nsc5ccccc45)CC3)c(Cl)cc2N1`, the AC50 was 4.3 µM (active).

In the case of `O=c1[nH]c(=O)n([C@H]2C[C@H](O)[C@@H](CO)O2)cc1Br`, the AC50 is 14.4 µM (active).

For `Cc1c2oc3c(C)ccc(C(=O)N[C@@H]4C(=O)N[C@H](C(C)C)C(=O)N5CCC[C@H]5C(=O)N(C)CC(=O)N(C)[C@@H](C(C)C)C(=O)O[C@@H]4C)c3nc-2c(C(=O)N[C@@H]2C(=O)N[C@H](C(C)C)C(=O)N3CCC[C@H]3C(=O)N(C)CC(=O)N(C)[C@@H](C(C)C)C(=O)O[C@@H]2C)c(N)c1=O` (I: T[dV]P[Sar][NMeV] / II: T[dV]P[Sar][NMeV]; ester I:1-I:C, II:1-II:C; linker I:N-II:N via Actinocin(9to1)), the AC50 was 0.00231 µM (active).

Take `Cc1nc(Nc2ncc(C(=O)Nc3c(C)cccc3Cl)s2)cc(N2CCN(CCO)CC2)n1`: the AC50 is 151 µM (active).

Consider `COc1cc2ncnc(Nc3ccc(F)c(Cl)c3)c2cc1OCCCN1CCOCC1`, for which the AC50 is 5.86 µM (active).

On to `CC1=C(/C=C/C(C)=C/C=C/C(C)=C\C(=O)O)C(C)(C)CCC1`, for which the AC50 is 41.3 µM (active).

On to `Nc1cccc2c1CN(C1CCC(=O)NC1=O)C2=O` (stereo not given), for which the call was inactive.

Turning to `CN1CCN2c3ccccc3Cc3ccccc3C2C1` (stereo not given), the AC50 is 50.1 µM (active).

Take `Cc1ccc(NC(=O)c2ccc(CN3CCN(C)CC3)cc2)cc1Nc1nccc(-c2cccnc2)n1`: the AC50 is 19.3 µM (active).
